# About 420 (8.8%) of roughly 4,800 compounds showed an effect of 50% or more. Shown is part of a subset that was picked to be rich in strong results.
# System: Plasmodium falciparum
# Assay: Confirmatory screen in NF54 nanoGlo assay, in single point, at 2uM, 72h
# Type: functional, Erythrocyte
# Conditions: timepoint 72 hour
row,Structure (SMILES),% Inhibition [%]
1,CN(C)CC12CNCC1CN(c1ccnc3cc(Cl)ccc13)C2 (stereo not drawn),98
2,O[C@@H](CNCc1ccc2c(c1)CCO2)c1ccc(F)c(F)c1,61
3,CN1CCC(N(C)c2ccccc2CNC[C@@H](O)c2cccc(Cl)c2)CC1,23
4,Cc1ccc(CNc2ncnc(N)c2Cl)c(N2CCCC2)n1,50
5,CN1C2CCC1CC(OC(=O)C1CCC(C(=O)OC3CC4CCC(C3)N4C)(c3ccccc3)c3ccccc31)C2 (stereo not drawn),49
6,CC(C)(C)c1ccc(CNC[C@H](O)c2ccc(F)cc2F)cc1,95
7,CN1CCN(c2ccc(C(F)(F)F)cc2NCc2cnc[nH]2)CC1,62
8,Fc1ccc(N2CC[C@H](CN3CCC(c4c[nH]c5ccccc45)(c4c[nH]c5ccccc45)CC3)C2)cc1,97

# From ChEMBL document CHEMBL5308541, “MAIP: An Open-Source Tool to Enrich High-Throughput Screening Output and Identify Novel, Druglike Molecules with Antimalarial Activity” (ACS Med Chem Lett, 2023)
